This is an account of results in ChEMBL document CHEMBL1961873, “Compounds: GSK PKIS; Assays: Nanosyn kinase panel” (2012).

Assay [1] concerns the target Calcium/calmodulin-dependent protein kinase type II subunit alpha (Homo sapiens) (UniProt Q9UQM7). The settings on record: at 1 µM.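 Further: reported value is a mean percent inhibition of CAMK2A.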
In assay [2] the target is Calcium/calmodulin-dependent protein kinase type II subunit delta (Homo sapiens) (UniProt Q13557). The settings on record: at 0.1 µM.
Sequence of Calcium/calmodulin-dependent protein kinase type II subunit delta (Homo sapiens) (Q13557 whole entry): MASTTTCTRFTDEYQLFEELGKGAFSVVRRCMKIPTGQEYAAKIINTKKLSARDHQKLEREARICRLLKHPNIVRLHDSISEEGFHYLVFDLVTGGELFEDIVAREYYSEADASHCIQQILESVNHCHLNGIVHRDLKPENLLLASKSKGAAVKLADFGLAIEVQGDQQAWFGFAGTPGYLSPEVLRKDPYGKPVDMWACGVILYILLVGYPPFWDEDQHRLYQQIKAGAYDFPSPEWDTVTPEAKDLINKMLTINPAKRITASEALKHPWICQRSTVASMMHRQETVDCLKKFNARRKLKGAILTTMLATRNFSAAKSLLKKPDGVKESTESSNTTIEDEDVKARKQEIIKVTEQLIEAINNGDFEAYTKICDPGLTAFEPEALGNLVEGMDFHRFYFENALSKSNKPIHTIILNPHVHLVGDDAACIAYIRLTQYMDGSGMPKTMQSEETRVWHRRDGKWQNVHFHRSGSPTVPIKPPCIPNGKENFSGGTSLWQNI
The target is the same in assay [3]. Particulars: at 1 µM.
Assay [4] has as its target T1, Calcium/calmodulin-dependent protein kinase type IV (Homo sapiens) (UniProt Q16566).
T1 sequence (whole entry): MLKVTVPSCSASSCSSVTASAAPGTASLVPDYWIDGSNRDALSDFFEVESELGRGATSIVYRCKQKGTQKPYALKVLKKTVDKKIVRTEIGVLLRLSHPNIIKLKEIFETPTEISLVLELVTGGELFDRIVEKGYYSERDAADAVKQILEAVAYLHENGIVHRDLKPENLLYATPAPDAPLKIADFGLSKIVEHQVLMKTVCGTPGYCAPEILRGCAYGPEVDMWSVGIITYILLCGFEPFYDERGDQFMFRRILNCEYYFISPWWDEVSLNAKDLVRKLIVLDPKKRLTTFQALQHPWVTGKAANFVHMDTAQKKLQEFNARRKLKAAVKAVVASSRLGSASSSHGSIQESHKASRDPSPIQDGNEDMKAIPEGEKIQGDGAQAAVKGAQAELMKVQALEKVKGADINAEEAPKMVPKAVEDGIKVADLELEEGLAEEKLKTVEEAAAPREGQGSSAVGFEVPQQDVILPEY
Particulars: at 0.1 µM.

Assay [5] deals with T1, Calcium/calmodulin-dependent protein kinase type IV (Homo sapiens). The settings on record: at 1 µM.
For assay [6], the target named is T2, Serine/threonine-protein kinase Chk1 (Homo sapiens) (UniProt O14757).
T2 sequence (whole entry): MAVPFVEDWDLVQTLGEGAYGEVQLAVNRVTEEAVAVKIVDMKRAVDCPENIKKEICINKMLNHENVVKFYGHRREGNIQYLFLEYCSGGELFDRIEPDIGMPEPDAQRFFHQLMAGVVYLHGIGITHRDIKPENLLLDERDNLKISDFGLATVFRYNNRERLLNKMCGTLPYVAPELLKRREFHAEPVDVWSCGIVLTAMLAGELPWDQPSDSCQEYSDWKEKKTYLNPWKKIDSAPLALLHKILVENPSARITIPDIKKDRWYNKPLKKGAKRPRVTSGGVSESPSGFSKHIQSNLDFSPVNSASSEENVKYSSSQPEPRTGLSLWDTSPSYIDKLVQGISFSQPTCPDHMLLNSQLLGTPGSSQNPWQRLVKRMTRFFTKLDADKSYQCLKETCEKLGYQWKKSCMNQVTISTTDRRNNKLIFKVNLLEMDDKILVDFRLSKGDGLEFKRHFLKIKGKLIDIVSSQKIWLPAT
The settings on record: at 0.1 µM.

Assay [7] concerns the target T2, Serine/threonine-protein kinase Chk1 (Homo sapiens). The settings on record: at 1 µM.
In assay [8] the target is Serine/threonine-protein kinase Chk2 (Homo sapiens) (UniProt O96017). Particulars: at 0.1 µM.
Sequence of Serine/threonine-protein kinase Chk2 (Homo sapiens) (O96017 whole entry): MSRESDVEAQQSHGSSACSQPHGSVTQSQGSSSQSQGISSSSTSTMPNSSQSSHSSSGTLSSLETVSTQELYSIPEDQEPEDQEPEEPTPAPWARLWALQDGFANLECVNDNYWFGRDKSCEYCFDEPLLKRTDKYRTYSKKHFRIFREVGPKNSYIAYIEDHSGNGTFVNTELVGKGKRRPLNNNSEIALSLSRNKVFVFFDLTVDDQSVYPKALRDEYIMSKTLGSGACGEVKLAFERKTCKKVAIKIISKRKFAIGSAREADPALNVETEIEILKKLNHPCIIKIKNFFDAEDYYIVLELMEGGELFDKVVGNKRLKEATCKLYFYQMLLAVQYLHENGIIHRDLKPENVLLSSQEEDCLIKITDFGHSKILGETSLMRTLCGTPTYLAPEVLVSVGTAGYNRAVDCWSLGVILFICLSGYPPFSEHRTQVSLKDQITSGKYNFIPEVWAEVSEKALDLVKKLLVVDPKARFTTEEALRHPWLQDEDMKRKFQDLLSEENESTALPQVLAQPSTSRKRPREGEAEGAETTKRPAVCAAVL
The target is the same in assay [9]. The settings on record: at 1 µM.
For assay [10], the target named is Death-associated protein kinase 1 (Homo sapiens) (UniProt P53355). The settings on record: at 0.1 µM.
Sequence of Death-associated protein kinase 1 (Homo sapiens) (P53355 whole entry, looked up): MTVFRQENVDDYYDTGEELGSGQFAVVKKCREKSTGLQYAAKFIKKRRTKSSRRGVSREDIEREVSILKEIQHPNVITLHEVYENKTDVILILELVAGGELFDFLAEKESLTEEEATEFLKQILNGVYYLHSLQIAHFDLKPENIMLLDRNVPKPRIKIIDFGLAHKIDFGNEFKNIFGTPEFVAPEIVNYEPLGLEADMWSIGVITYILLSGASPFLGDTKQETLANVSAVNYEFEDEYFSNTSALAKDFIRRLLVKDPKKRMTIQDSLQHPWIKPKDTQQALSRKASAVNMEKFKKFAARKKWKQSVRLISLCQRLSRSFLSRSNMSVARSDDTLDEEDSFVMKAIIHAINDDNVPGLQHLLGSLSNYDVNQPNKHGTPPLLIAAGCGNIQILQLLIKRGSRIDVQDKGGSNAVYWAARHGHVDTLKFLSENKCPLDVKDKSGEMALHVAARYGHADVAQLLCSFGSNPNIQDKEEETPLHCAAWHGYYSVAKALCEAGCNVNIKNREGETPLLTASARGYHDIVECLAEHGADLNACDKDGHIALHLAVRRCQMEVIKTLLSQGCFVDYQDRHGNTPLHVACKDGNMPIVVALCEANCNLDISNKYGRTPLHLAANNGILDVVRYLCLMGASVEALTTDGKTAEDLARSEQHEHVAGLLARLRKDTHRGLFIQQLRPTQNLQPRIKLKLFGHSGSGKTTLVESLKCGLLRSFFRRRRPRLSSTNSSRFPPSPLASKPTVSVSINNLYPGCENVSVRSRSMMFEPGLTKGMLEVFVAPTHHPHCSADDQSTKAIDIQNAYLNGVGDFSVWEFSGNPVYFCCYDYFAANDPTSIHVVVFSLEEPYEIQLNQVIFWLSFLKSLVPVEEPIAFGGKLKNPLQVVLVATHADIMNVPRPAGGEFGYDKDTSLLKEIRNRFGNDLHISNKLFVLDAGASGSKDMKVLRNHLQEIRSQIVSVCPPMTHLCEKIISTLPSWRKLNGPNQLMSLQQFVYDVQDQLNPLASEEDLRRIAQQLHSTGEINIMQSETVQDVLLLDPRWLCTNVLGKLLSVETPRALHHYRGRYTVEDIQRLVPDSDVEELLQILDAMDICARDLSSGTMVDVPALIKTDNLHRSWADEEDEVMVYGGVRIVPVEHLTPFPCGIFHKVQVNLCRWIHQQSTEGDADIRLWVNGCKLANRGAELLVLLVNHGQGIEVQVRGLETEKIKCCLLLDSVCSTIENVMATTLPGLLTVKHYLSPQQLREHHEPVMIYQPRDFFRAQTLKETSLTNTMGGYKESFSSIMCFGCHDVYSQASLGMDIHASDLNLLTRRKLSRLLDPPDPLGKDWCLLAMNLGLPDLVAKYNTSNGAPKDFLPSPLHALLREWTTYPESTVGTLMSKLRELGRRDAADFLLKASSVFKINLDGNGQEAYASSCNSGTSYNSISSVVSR
Assay [11] shares this target. Particulars: at 1 µM.
Assay [12] deals with T3, Serine/threonine-protein kinase DCLK2 (Homo sapiens) (UniProt Q8N568).
T3 sequence (whole entry): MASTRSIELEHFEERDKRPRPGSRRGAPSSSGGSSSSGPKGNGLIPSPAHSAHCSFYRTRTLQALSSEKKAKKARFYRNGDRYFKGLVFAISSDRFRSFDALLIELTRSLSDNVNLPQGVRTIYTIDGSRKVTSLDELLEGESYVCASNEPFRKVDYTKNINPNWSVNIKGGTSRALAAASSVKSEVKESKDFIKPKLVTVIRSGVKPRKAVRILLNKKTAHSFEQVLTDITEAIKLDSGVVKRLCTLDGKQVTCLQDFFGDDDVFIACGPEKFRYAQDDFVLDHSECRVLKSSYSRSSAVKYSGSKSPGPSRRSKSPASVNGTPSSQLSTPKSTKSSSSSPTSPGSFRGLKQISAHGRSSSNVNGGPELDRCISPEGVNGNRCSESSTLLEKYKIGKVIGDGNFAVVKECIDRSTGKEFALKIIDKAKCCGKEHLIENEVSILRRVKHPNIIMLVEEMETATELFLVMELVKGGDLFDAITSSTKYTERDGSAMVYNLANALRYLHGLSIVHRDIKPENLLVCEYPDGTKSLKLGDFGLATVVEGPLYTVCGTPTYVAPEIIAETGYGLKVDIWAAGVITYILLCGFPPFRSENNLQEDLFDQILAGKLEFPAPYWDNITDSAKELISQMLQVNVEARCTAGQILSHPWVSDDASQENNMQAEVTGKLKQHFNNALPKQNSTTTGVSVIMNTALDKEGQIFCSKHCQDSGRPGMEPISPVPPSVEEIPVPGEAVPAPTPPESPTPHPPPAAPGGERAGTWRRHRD
Particulars: at 0.1 µM.

In assay [13] the target is T3, Serine/threonine-protein kinase DCLK2 (Homo sapiens). The settings on record: at 1 µM.
Assay [14] has as its target MAP kinase-activated protein kinase 2 (Homo sapiens) (UniProt P49137). The settings on record: at 0.1 µM.
The target is the same in assay [15]. The settings on record: at 1 µM.
Assay [16] deals with MAP kinase-activated protein kinase 3 (Homo sapiens) (UniProt Q16644). The settings on record: at 0.1 µM.
Sequence of MAP kinase-activated protein kinase 3 (Homo sapiens) (Q16644 whole entry, looked up): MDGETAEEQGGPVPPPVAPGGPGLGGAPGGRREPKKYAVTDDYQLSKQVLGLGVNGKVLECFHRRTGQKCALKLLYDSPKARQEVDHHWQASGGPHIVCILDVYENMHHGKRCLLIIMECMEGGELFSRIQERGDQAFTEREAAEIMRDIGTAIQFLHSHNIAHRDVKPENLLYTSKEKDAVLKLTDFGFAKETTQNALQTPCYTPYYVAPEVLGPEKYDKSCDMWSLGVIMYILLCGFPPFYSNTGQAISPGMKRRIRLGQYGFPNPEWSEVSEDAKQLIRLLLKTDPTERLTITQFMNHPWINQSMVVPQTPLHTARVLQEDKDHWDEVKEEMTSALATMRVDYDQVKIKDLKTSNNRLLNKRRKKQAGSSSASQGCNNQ
The target is the same in assay [17]. Particulars: at 1 µM.
Assay [18] concerns the target Serine/threonine-protein kinase MARK1 (Homo sapiens) (UniProt Q9P0L2). The settings on record: at 0.1 µM.
The target is the same in assay [19]. The settings on record: at 1 µM.
Assay [20] concerns the target MAP/microtubule affinity-regulating kinase 3 (Homo sapiens) (UniProt P27448). The settings on record: at 0.1 µM.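 Further: mean percent inhibition of MARK3 kinase activity, measured within the GSK PKIS screening panel.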

Sequence of MAP/microtubule affinity-regulating kinase 3 (Homo sapiens) (P27448 whole entry, looked up): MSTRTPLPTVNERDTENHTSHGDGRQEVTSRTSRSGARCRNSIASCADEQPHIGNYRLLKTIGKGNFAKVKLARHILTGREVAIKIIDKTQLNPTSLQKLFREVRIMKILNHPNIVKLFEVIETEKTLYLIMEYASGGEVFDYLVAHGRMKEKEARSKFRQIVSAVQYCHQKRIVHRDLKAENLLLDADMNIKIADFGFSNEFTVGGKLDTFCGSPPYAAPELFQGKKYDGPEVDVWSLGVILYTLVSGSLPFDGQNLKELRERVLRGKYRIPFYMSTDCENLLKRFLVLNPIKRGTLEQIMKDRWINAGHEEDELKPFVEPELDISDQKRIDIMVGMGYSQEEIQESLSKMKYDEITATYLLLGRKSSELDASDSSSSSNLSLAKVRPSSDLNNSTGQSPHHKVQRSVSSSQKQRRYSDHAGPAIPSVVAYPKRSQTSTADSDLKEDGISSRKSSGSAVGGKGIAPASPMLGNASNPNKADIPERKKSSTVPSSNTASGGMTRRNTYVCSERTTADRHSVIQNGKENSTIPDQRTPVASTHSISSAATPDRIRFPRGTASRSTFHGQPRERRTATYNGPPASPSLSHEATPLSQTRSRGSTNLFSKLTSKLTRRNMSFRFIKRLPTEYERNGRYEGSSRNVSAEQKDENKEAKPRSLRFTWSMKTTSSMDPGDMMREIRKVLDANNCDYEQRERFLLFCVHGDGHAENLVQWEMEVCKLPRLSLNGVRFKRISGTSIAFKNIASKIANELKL
Sequence of MAP kinase-activated protein kinase 2 (Homo sapiens) (P49137 whole entry, looked up): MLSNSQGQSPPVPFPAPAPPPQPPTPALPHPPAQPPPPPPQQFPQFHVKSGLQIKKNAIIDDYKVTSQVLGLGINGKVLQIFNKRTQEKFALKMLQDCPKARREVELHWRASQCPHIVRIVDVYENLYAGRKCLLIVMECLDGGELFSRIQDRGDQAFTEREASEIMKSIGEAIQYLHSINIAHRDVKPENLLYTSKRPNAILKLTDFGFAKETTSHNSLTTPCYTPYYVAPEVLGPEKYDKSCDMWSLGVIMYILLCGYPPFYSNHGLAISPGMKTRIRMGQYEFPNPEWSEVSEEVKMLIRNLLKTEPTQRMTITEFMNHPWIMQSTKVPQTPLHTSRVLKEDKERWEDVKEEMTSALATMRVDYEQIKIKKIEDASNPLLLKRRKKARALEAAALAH
Sequence of Serine/threonine-protein kinase MARK1 (Homo sapiens) (Q9P0L2 whole entry, looked up): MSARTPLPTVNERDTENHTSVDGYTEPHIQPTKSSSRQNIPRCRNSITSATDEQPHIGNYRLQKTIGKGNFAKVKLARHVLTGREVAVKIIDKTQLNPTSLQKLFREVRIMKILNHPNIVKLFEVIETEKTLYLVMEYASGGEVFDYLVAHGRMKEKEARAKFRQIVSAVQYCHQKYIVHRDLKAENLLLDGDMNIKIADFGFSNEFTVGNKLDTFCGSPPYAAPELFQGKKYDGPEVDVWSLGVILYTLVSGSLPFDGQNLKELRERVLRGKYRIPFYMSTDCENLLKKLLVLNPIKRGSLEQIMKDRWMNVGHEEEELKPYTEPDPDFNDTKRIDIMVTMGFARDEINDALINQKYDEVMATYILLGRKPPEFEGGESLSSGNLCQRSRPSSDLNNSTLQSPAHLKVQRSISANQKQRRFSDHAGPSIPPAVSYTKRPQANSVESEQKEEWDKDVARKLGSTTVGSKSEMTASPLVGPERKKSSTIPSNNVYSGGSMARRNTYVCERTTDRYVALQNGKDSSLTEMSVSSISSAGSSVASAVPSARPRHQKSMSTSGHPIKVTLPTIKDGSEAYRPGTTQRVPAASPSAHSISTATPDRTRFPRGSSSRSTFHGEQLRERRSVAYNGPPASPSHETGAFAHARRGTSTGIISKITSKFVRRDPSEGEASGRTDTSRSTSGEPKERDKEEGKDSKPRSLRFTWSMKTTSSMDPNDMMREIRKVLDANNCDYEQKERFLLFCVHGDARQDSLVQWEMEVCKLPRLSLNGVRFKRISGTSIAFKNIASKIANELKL

On to `CCn1c(-c2nonc2N)nc2cncc(C(=O)NCCNC)c21`, for which the inhibition is -0.37% in assay [1]; 3.51% in [2]; 6.88% in [3]; -2.59% in assay [4]; 0.71% in assay [5]; 2.97% in assay [6]. Also, the inhibition was -0.23% in assay [7]; 4.63% in assay [8]; 5.44% in [9]; 3.2% in assay [10]; 0.19% in assay [11]; 1.52% in [12]. In addition, the inhibition turned out to be 1.62% in [13]; 2.34% in [14]; 1.53% in [15]; 3.52% in assay [16]; 3.94% in assay [17]; 1.84% in assay [18]. In addition, the inhibition was determined as 14.9% in [19] and 1.81% in assay [20].

In the case of `CC(C)c1ccc(-c2cc(-c3c[nH]nc3-c3ccccn3)ccn2)cc1`, the inhibition in [1] was -0.49%; in assay [2] it was -0.8%; in [3], 1.63%; in assay [4], 0.73%; in [5], 1.62%; in assay [6], -0.13%. In addition, the inhibition in [7] was 1.92%; in assay [8] it was 0.27%; in assay [9], 0.77%; in [10], 0.1%; in assay [11] it was -0.6%; in assay [12], 0.39%. Besides, the inhibition in assay [13] is -0.35%; in assay [14] it was 0.58%; in [15] it was -0.11%; in assay [16], 0.63%; in [17], 6.51%; in assay [18] it was 1.23%. Also, the inhibition is 1.49% in [19] and -3.53% in [20].

As to `Fc1ccc(Nc2nccc(-c3c(-c4ccc(C(F)(F)F)cc4)nn4ncccc34)n2)cc1F`, the inhibition was 4.6% in assay [1]; 1.73% in assay [2]; 4.42% in assay [3]; -0.48% in assay [4]; 0.05% in assay [5]; 3% in assay [6]. Besides, the inhibition in [7] was determined as 3.73%; in assay [8] it was 3.02%; in assay [9], 4.46%; in [10], 3.45%; in assay [11] it was 4.85%; in assay [12] it was 1.36%. The inhibition in assay [13] was determined as 0.53%; in assay [14], 1.35%; in [15], 0.53%; in [16], 1.82%; in [17], 4.65%; in [18], 3.43%. The inhibition was determined as 4.46% in assay [19] and 3.28% in [20].

`NS(=O)(=O)c1cccc(N/C=C2\C(=O)Nc3ccccc32)c1`: the inhibition in assay [1] worked out at 8.27%; in assay [2], 5.11%; in assay [3] it was 16.3%; in [4], 1.25%; in assay [5], 2.86%; in assay [6], 9.31%. Besides, the inhibition in [7] turned out to be 14.3%; in assay [8], 10.6%; in [9] it was 32.8%; in assay [10], 10.6%; in assay [11], 12.5%; in [12], 0.84%. In addition, the inhibition in assay [13] is 2.32%; in assay [14], 4.22%; in assay [15] it was 4.45%; in assay [16], 11.3%; in assay [17], 12.1%; in assay [18] it was 6.31%. The values for the inhibition in assay [19] and in assay [20] were 24.4% and 5.23%, respectively.

Regarding `NS(=O)(=O)c1ccc(N/N=C2\C(=O)Nc3ccc(C(=O)NCc4ccncc4)cc32)cc1`, the inhibition in assay [1] was 5.1%; in [2], 3.39%; in [3] it was 11.8%; in assay [4], -2.17%; in assay [5], -4.16%; in assay [6], 2.58%. For the same molecule, the inhibition in [7] was found to be 11.1%; in [8], 4.18%; in [9] it was 19.2%; in assay [10], 4.72%; in assay [11], 4.92%; in [12] it was 3.49%. Further, the inhibition in [13] was determined as 0.04%; in assay [14] it was 2.73%; in assay [15], 3.71%; in [16] it was 4.05%; in assay [17] it was 2.16%; in assay [18], 7.5%. Further, the inhibition was determined as 40.7% in assay [19] and 4.2% in assay [20].

As to `CCOc1ccc2c(-c3ccnc(Nc4cc(OC)cc(C(F)(F)F)c4)n3)cnn2n1`, the inhibition in [1] was -0.03%; in [2] it was 0.7%; in assay [3], 1.42%; in [4], 1.18%; in assay [5], -0.28%; in [6], 3.19%. Besides, the inhibition in [7] is 1.38%; in [8], -0.97%; in assay [9], 0.04%; in assay [10] it was 0.8%; in assay [11] it was 1.23%; in [12], -0.5%. Besides, the inhibition in assay [13] is 4.41%; in assay [14], 0.58%; in assay [15], -0.09%; in [16], 0.28%; in assay [17] it was -1.31%; in assay [18] it was -0.04%. Besides, the inhibition is 2.77% in assay [19] and -1.2% in assay [20].

As for `Cc1cc(O)cc(C)c1/C=C/c1cncc(C(=O)OC(C)(C)C)c1`, the inhibition came out at 3.26% in assay [1]; 2.39% in assay [2]; 5.41% in assay [3]; 0.08% in assay [4]; 1.35% in [5]; 2.4% in [6]. Also, the inhibition was determined as 3.47% in [7]; 0.86% in assay [8]; 2.31% in [9]; 1.5% in assay [10]; 1.3% in [11]; 4.19% in assay [12]. Also, the inhibition in assay [13] came to 6.15%; in assay [14], 1.72%; in [15], 1%; in assay [16], 1.97%; in [17], 2.47%; in [18] it was 2.3%. In addition, the inhibition in assay [19] stood at 2.93%; in assay [20], 2.5%.

On to `COc1ccc(-c2nn3ncccc3c2-c2ccnc(Nc3ccc(F)c(F)c3)n2)cc1`, for which the inhibition is 4.43% in assay [1]; 3.14% in [2]; 7.4% in assay [3]; -3.18% in [4]; -4.79% in assay [5]; 3.76% in [6]. The inhibition in assay [7] was determined as 8.64%; in assay [8], 6.74%; in [9], 7.89%; in assay [10] it was 4.63%; in [11] it was 6.8%; in assay [12] it was 1.7%. The inhibition worked out at 0.5% in assay [13]; 2.31% in assay [14]; 2.82% in assay [15]; 16.8% in assay [16]; 32.5% in assay [17]; 4.53% in [18]. For the same molecule, the inhibition in assay [19] stood at 8.38%; in assay [20], 4.11%.

On to `COc1c(C(N)=O)cc(-c2ccc(Cl)cc2)cc1-c1ccc(S(N)(=O)=O)cc1`, for which the inhibition was 6.07% in assay [1]; 4.78% in assay [2]; 8.49% in [3]; -0.13% in assay [4]; 3.77% in assay [5]; -0.02% in assay [6]. The inhibition was 1.33% in [7]; 5.72% in assay [8]; 10.5% in [9]; 1.52% in assay [10]; 0.56% in [11]; -5.08% in assay [12]. Moreover, the inhibition in assay [13] was determined as 2.52%; in assay [14] it was 2.42%; in assay [15], 3.46%; in assay [16] it was 5.57%; in [17], 8.63%; in [18], 0.41%. For the same molecule, the inhibition in [19] is 1.61%; in [20], -0.24%.

A word on the inhibition: it is the change of the read-out against control, counted positive when it falls.
